UHRF1 binding – UHRF1 methylated DNA binding inhibitors, primary screen, counter-screen for MBD2 inhibitor project, biochemical, TR-FRET, human UHRF1, single concentration; E3 ubiquitin-protein ligase UHRF1 (Homo sapiens), Q96T88; UHRF1 binding to methylated oligo; inhibition, % at 4.4 µM; 370,000 tested, 0.75% active; in the data active = inhibition above about 21%;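 note: UHRF1 SRA domain binding a hemimethylated CpG hairpin DNA probe; 0% = median of test compound wells and 100% = reference inhibitor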
LEDGF integ inh – blockers of LEDGF/p75-dependent integrase strand transfer – biochemical, TR-FRET, high throughput, primary screen | HIV-1 integrase (with human LEDGF/p75) | inhibition, % at 3.7 µM | TR-FRET IN-LEDGF/p75 DNA integration, Eu/Cy5 | 370,000 tested, 0.64% active;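 active = inhibition above the screen-wide mean plus 3 SD, cut at about 13% in these data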;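 note: signal is the Cy5 over europium emission ratio at 671 and 618 nm; 0% = plate median of compound wells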
TCR CD3 inh – inhibitors of human TCR-CD3 interaction, primary screen, biochemical, fluorescence, TAMRA-labeled TCR probe | T-cell receptor (TCR) | 360,000 tested, 0.37% active | inhibition, % at 9.4 µM;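 note: recombinant mutant TCR 2C K166C tagged with TAMRA read by polarization; 0% = receptor in buffer alone and 100% = receptor with positive control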
Rin1 Abl inh – inhibitors of Rin1-Abl protein binding, primary screen, biochemical, TR-FRET | inhibition, % at 7.35 µM | AID 588664, 2011 | 360,000 tested, 0.4% active | Tyrosine-protein kinase ABL1 (Homo sapiens) + Ras and Rab interactor 1 (Homo sapiens), …; in the data active = inhibition above about 5%, passing the limit was not always enough
MBD2 inh – inhibitors of MBD2 binding to methylated DNA, primary screen, biochemical, TR-FRET, DNA-binding domain, human; Methyl-CpG-binding domain protein 2 (Homo sapiens), Q9UBB5; MBD2 binding to methylated oligonucleotide; inhibition, % at 4.4 µM; 370,000 tested, 0.31% active; in the data active = inhibition above about 13%
BSA TAMRA ctr – compounds interfering with TAMRA-BSA probe, counter-screen for TCR-CD3 interaction inhibitor project, biochemical, fluorescence, TAMRA-labeled BSA. TAMRA-labeled BSA probe fluorescence counterscreen. inhibition, % at 9.4 µM. 1,200 tested, 10% active. shares compounds with TCR CD3 inh; in the data active = inhibition above about 23%;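 note: 0% = buffer low control and 100% = reference high control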
TCR-CD3 inh conf – TCR-CD3 interaction inhibitors, retest, confirmation, biochemical, fluorescence, TAMRA-labeled TCR probe; shares compounds with TCR CD3 inh; TAMRA-labeled TCR probe fluorescence binding assay; inhibition, % at 9.4 µM; 1,200 tested, 48% active
UHRF1 DNA bind – UHRF1 methylated DNA binding inhibitors, counter-screen for MBD2 inhibitor project, biochemical, TR-FRET, human UHRF1; shares compounds with MBD2 inh; UHRF1 binding to methylated oligonucleotide; inhibition, % at 4.4 µM; 1,000 tested, 25% active; AID 720530, 2013; in the data active = inhibition above about 21%;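 note: UHRF1 SRA domain binding a labeled hemimethylated CpG hairpin DNA; 0% = vehicle only and 100% = reference inhibitor with vehicle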
MBD2 DBD conf – inhibitors of MBD2 binding to methylated DNA, confirmation, biochemical, TR-FRET, DNA-binding domain, human | shares compounds with MBD2 inh | TR-FRET MBD2-DBD binding to methylated oligonucleotide | inhibition, % at 4.4 µM | 1,000 tested, 26% active; in the data active = inhibition above about 14%
IN multimer up – HIV-1 IN multimer formation enhancers, counter-screen for LEDGF/p75 integration inhibitor project, biochemical, TR-FRET; shares compounds with LEDGF integ inh; TR-FRET HIV-1 integrase multimerization; activation, % at 7.7 µM; 2,000 tested, 17% active; in the data active = activation above about 8.9%
TR-FRET interf – TR-FRET optical interference artefacts, confirmation, artefact control for LEDGF/p75-dependent integration inhibitor project, biochemical, HIV-1 IN multimerization; shares compounds with LEDGF integ inh; TR-FRET optical interference counterscreen; inhibition, % at 7.7 µM; 2,000 tested, under 10 active; AID 1053135, 2014;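 active = inhibition above the mean over all tested compounds plus 3 SD, which no compound reached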;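 note: 0% = integrase with antibodies and DMSO and 100% = antibodies without integrase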
IN-LEDGF confirm – inhibitors of HIV-1 IN-LEDGF/p75 DNA integration, confirmation, biochemical, TR-FRET; shares compounds with LEDGF integ inh; TR-FRET LEDGF/p75-dependent HIV-1 integration; inhibition, % at 3.7 µM; 2,000 tested, 36% active; AID 1053136, 2014; in the data active = inhibition above about 14%
The depositor's hits bear a star; . = not tested or not shown. An excerpt weighted towards active compounds, which were near 2% of everything screened. Cut-off read from the data, not from the text of the source, unless noted: active = inhibition above about 19%; inactive = the rest.

SMILES	UHRF1 binding	LEDGF integ inh	TCR CD3 inh	Rin1 Abl inh	MBD2 inh	BSA TAMRA ctr	TCR-CD3 inh conf	IN multimer up	TR-FRET interf	IN-LEDGF confirm	others
O=C1OC(Nc2cc(Br)cc3cccnc23)c2ccccc21 (stereo not drawn)	6	54*	37*	3	-15	7	7	6	-28	74*
Cc1nn2cc(-c3ccc(Cl)cc3)cnc2c1Cl	1	-9	-8	-4	2	.	.	.	.	.
COC(=O)c1ccc(N)cc1O	-2	0	-2	5	0	.	.	.	.	.
Cc1ccc2occ(/C=N/NC(=O)c3ccccc3O)c(=O)c2c1	1	18*	35*	2	-1	-13	22*	0	0	24*
CCN(CC)c1ncnc2c1ncn2[C@H]1CN(Cc2ccc(-c3ccccc3)cc2)C[C@@H](CO)O1	-2	-1	-4	2	-1	.	.	.	.	.
COc1ccccc1OCC(=O)NCCNC(=O)COc1ccccc1OC	-2	-6	8	3	0	.	.	.	.	.
Cc1ccc(NC(=O)c2ccc(S(=O)(=O)NCc3cccnc3)cc2)cc1C	-2	-1	9	0	-3	.	.	.	.	.
O=C(c1ccco1)N1CCN(Cc2cc(=O)c(OCc3ccccc3F)co2)CC1	1	3	6	4	1	.	.	.	.	.
Oc1ccc(NCc2ccccc2OCc2ccccc2)cc1	-2	14*	26*	3	-10	0	-1	15*	-54	24*
Cc1c(O)cc2c(c1O)C(=O)CC(c1ccc(O)cc1)O2 (stereo not drawn)	29*	22*	34*	8	15*	0	22*	37*	-185	39*	UHRF1 DNA bind=9;MBD2 DBD conf=3
O=C(O)c1cccc(-n2cccc2/C=C2/NC(=O)N(c3ccc(Cl)cc3)C2=O)c1	103*	83*	36*	4	101*	-11	31*	36*	-129	81*
COc1ccccc1OCC(=O)N/N=C/C=C/c1ccc([N+](=O)[O-])o1	35*	38*	27*	1	9	-1	1	11*	-57	46*
C/C(=N\NC(=O)c1cc(O)ccc1O)c1cccc(NC(=O)c2ccc(Cl)cc2)c1	14	41*	46*	1	-1	-17	9	19*	-97	16*
CC(=O)OC[C@@H]1CN(Cc2ccccc2)C[C@H](n2cnc3c(NCC(C)C)ncnc32)O1	1	2	-4	4	2	.	.	.	.	.
COC(=O)[C@H]1C[C@@]2(C)c3ccccc3N(C(=O)OC(C)(C)C)[C@H]2N1C(=O)OC(C)(C)C	1	2	.	.	1	.	.	.	.	.
COc1ccccc1C(=O)COC(=O)c1ccccc1O	-4	-3	5	3	4	.	.	.	.	.
O=C(O)c1c2c(nc3ccccc13)/C(=C/c1ccc(OC(F)F)cc1)CCC2	4	0	-3	-1	8	.	.	.	.	.
N#Cc1ccc(S(=O)(=O)N2CCCc3nc(-c4ccccc4)ccc32)cc1	-2	-1	-1	.	-7	.	.	.	.	.
Cc1ccc([N+](=O)[O-])cc1Nc1nc(N2CCCC2)nc(N2CCCC2)n1	0	6	-7	1	-2	.	.	.	.	.
CCn1cc(C(=O)NCC(OC)OC)c(=O)c2cc(S(=O)(=O)N(C)C3CCCCC3)ccc21	3	3	-2	3	0	.	.	.	.	.
O=C(NC1CC1)C1CCN(S(=O)(=O)c2ccc(Cl)c([N+](=O)[O-])c2)CC1	5	-5	0	1	35*	.	.	.	.	.	UHRF1 DNA bind=7;MBD2 DBD conf=3
Oc1ccc(C[C@H]2CNC(=S)N2CC2CCCN2C[C@H](Cc2ccc(O)cc2)N2C[C@H](Cc3ccccc3)N(CC3CCCCC3)C2=S)cc1 (stereo partly drawn)	-2	5	6	-2	0	.	.	.	.	.
CCCCNC(=O)c1ccc2nc(-c3ccco3)c(-c3ccco3)nc2c1	28*	50*	23*	2	0	-9	16	6	-28	33*
O=[N+]([O-])c1cc([N+](=O)[O-])c2nonc2c1Nc1ccc(O)cc1	-3	15*	43*	0	-13	0	5	6	-20	3
COc1ccc2nc(-c3ccco3)c(-c3ccco3)nc2c1	78*	65*	31*	2	20*	-9	31*	5	-28	50*	UHRF1 DNA bind=25*;MBD2 DBD conf=10
O=C(COc1ccccc1O)N1CCN(C(=O)c2ccco2)CC1	2	1	7	1	-3	.	.	.	.	.
CC1=CC(C)(C)N2C(=O)C(=Nc3ccc(O)cc3)c3cccc1c32	-11	17*	42*	-8	-23	5	1	19*	-68	45*
Cc1ccc2nc(C3CCCCC3)c(Cc3ccccc3C(F)(F)F)n2c1	6	-3	-13	4	5	.	.	.	.	.

Assay outcomes as filed in PubChem.
